Results filed as inconclusive are left out. Activity calls are given as the source filed them. How the source made its calls: active means hit-call score of the fitted dose curve at least 0.9, where 1 is the maximum; inconclusive means response in the unintended direction; inactive means score below 0.9.

The assay is described as follows: ATG_M_19_TRANS: Attagene TRANS-FACTORIAL HepG2 Assay for M19 Transcription Factor (Internal Marker) (AID 2282974). The following applies: HepG2 Attagene TRANS-FACTORIAL M19 internal marker reporter. As for the experimental part:
ATG_TRANS is a cell-based, multiplexed-readout assay that uses HepG2, a human liver cell line, with measurements taken at 24 hours after chemical dosing in a 24-well plate.ATG_M_19_TRANS is one of 30 assay component(s) measured or calculated from the ATG_TRANS assay. It is designed to make measurements of mRNA induction, a form of inducible reporter, as detected with fluorescence intensity signals by Reverse transcription polymerase chain reaction (RT-PCR) and Capillary electrophoresis technology.Data from the assay component ATG_M_19_TRANS was analyzed into 1 assay endpoint. This assay endpoint, ATG_M_19_TRANS, was analyzed in the positive analysis fitting direction relative to DMSO as the negative control and baseline of activity. Using a type of inducible reporter, measures of mRNA for gain-of-signal activity can be used to understand the background control at the transcription factor-level as they relate to the gene . Furthermore, this assay endpoint can be referred to as a secondary readout, because this assay has produced multiple assay endpoints where this one serves a background control function. To generalize the intended target to other relatable targets, this assay endpoint is annotated to the background measurement intended target family, where the subfamily is internal marker.
Human liver HepG2 cells are transiently transfected with multiple reporter transcription units (MRTUs) in 6-well plates using FuGene 6 reagent (Roche; 3 ml FuGene/1 mg DNA). The MRTU constructs are regulated by a cis-regulating element (promoter). […] A major difference between the CIS and TRANS system is that in CIS activities of endogenous TFs are measured, whereas the TRANS assay evaluates changes in activities of exogenous, chimeric NR-Gal4 proteins. […] At the end of 24 hour incubation, total RNA was isolated using TriZol reagent (Invitrogen). The isolated RNA is then reverse-transcribed using oligo(dT) primer and Mo-MLV reverse transcriptase (Invitrogen) with DNAse I (Ambion) treatment for 30 min. The one-tenth of the produced cDNA was amplified by PCR using Taq DNA polymerase (Invitrogen) and two reporter sequence-specific primers. The PCR products were fluorescently labeled by primer extension with 6-arboxyfluorescein (6-FAM) 5'-labeled reporter sequence-specific primer (2 min at 95 C, 20 s at 68 C and 10 min at 72 C) and these products were digested with 5U of HpaI (New England Biolabs) for 2h at 37 C. The fragments were purified using Qiaquick PCR columns (Qiagen), analyzed on an ABI 3130xL genetic analyzer (Applied Biosystems) with peak positions identified by using a set of X-rhodamine (ROX)-labeled MapMarker1000 molecular weight standards (BioVentures). The raw capillary electrophoresis data was processed using Attagraph software (Attagene).
Turning to `OC(Cc1ccccc1Cl)(Cn1[nH]cnc1=S)C1(Cl)CC1` (stereo not given), the outcome was inactive. The entry for `CCC[CH2][Sn]([Cl])([Cl])[CH2]CCC` is “inactive”; for `CC(C)(C)c1ccccc1O` it is “inactive”. The same measure for `Oc1cc(Cl)c(Cl)cc1Cl`: “inactive”; for `OC[P+](CO)(CO)CO`: “inactive”.

`C=C(C)C(=O)OCCCCOC(=O)C(=C)C`: the call was inactive.

As for `O=c1[nH]c(=O)n(Cl)c(=O)n1Cl`, the compound was called inactive. `CCOP(=S)(OCC)SCSc1cc(Cl)ccc1Cl`: the compound was called inactive.

For the compound `O=C(CCl)NCO`, the outcome was inactive. The same measure for `O=S(=O)(C(Cl)(Cl)Cl)C(Cl)(Cl)Cl`: “inactive”; for `Cc1c([N+](=O)[O-])c(C)c([N+](=O)[O-])c(C(C)(C)C)c1[N+](=O)[O-]`: “inactive”.

`CCOc1cc(C=O)ccc1O`: the outcome was inactive. The same measure for `C[N+](C)(C)Cc1ccccc1`: “inactive”.

With `CCOP(=S)(OCC)Oc1ccc(Cl)cc1Cl`, the compound was classed as inactive. The same measure for `CC(O)(CS(=O)(=O)c1ccc(F)cc1)C(=O)Nc1ccc(C#N)c(C(F)(F)F)c1` (stereo not given): “inactive”; for `N#Cc1ccc(Cl)cc1`: “inactive”. The same measure for `Cc1cc(SCc2sc(-c3ccc(C(F)(F)F)c(F)c3)nc2C)ccc1OCC(=O)O`: “inactive”; for `CCCCC(CC)C(=O)Cl` (stereo not given): “inactive”; for `CC(C)[N+](=O)[O-]`: “inactive”. The same measure for `Nc1nc(=S)[nH][nH]1`: “inactive”. `O=C(O)c1cc(I)cc(I)c1I`: the compound was classed as inactive. The same measure for `OCCCCO`: “inactive”. The same measure for `N#Cc1ccccc1N`: “inactive”; for `CCCCOP(=O)(CCCC)OCCCC`: “inactive”; for `c1ccc(-c2cccc(-c3ccccc3)c2)cc1`: “inactive”. In the case of `Nc1ccc(N)cc1`, the outcome was inactive. For the compound `CCCCCCCCBr`, the result was inactive. The same measure for `CN(C)C(=S)S`: “inactive”. Consider `O=c1oc2ccccc2c(O)c1C(CC(O)c1ccc(-c2ccc(Br)cc2)cc1)c1ccccc1` (stereo not given), for which the call was inactive. The entry for `NC(=O)c1ccc(N)nc1` is “inactive”; for `O=C(O)CC(O)(CC(=O)O)C(=O)O` it is “inactive”. As to `CCCCCCCCCCCCCCC(Br)C(=O)O` (stereo not given), the result was inactive. The entry for `O=c1[nH]c2ccccc2n1C1CCN(CCCC(c2ccc(F)cc2)c2ccc(F)cc2)CC1` is “inactive”; for `CCCCN(CCCC)C(=S)[S-].CCCCN(CCCC)C(=S)[S-].[Ni+2]` it is “inactive”; for `O=C(O)COc1cc(Cl)c(Cl)cc1Cl` it is “inactive”. The same measure for `CCOc1ccc(N)cc1`: “inactive”; for `O=C(Nc1ccc(Br)cc1)c1cc(Br)cc(Br)c1O`: “inactive”. Turning to `Brc1c(Br)c(Br)c(Oc2c(Br)c(Br)c(Br)c(Br)c2Br)c(Br)c1Br`, the compound was classed as inactive.

As to `CCOC(=O)C(SP(=S)(OC)OC)c1ccccc1` (stereo not given), the compound was classed as inactive. On to `Cc1cccc(OP(=O)(Oc2cccc(C)c2)Oc2cccc(C)c2)c1`, for which the compound was classed as inactive.

(Values after PubChem BioAssay (EPA / NIEHS).)
